# Records with an inconclusive call do not appear. Active and inactive are the calls of the source. How the source made its calls, unless noted: active means hit-call score of the fitted dose curve at least 0.9, where 1 is the maximum; inactive means score below 0.9.
# Tests used:
# [1] = CCTE_Shafer_MEA_acute_LDH: CCTE's Lactate Dehydrogenase Assay for Cytotoxicity in the Neural Acute Assay, Shafer Lab (AID 2284086; active means hit-call score of the fitted dose curve at least 0.9, where 1 is the maximum;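 further: active means LDH release rises above DMSO vehicle level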)
# How it was run: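 Primary rat cortical neurons on 48-well MEA plates, treated on day 13 or 15 post-plating. After the 40-min recording with compound, medium LDH release was read by absorbance at 490 nm. Gain of signal was fitted against DMSO negative control.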
# [2] = CCTE_Shafer_MEA_dev_mutual_information_norm: CCTE's Neural Network Formation Assay for Mutual Information Normalization, Shafer Lab (AID 2284091);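 on AC50: mutual information between electrodes summarised as area under curve across four recording days; potency is for a decrease in mutual information relative to DMSO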
# How it was run: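 Primary rat cortical neurons on PEI-coated 48-well MEA plates, 1.5 x 10^5 cells/well, exposed from day 0 through day 12 with re-dosing at DIV 5 and 9. Mutual information between electrodes recorded days 5, 7, 9, 12; trapezoidal AUC, loss-of-signal fit versus DMSO.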
# [3] = CCTE_Shafer_MEA_dev_correlation_coefficient_mean: CCTE's Neural Network Formation Assay for Mean Correlation Coefficient, Shafer Lab (AID 2284093);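 on AC50: well mean pairwise spike train correlation integrated as AUC over recording days 5 to 12; potency fitted for loss of correlation relative to DMSO vehicle wells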
# How it was run: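 Rat cortical cultures, 1.5 x 10^5 cells/well, dosed from day 0 for 12 days. Spontaneous spikes recorded DIV 5/7/9/12; electrode-pair correlation coefficients averaged, AUC taken. Fit in loss direction vs DMSO.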
# [4] = IUF_NPC1b_proliferation_BrdU_72hr: Leibniz Research Institute for Environmental Medicine (IUF) 72-hour Neural Progenitor Cell Bromodeoxyuridine (BrdU) Proliferation Assay (NPC1b) (AID 2284207)
# How it was run: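 BrdU luminescence ELISA quantified DNA synthesis over the last 16 h of a 72 h exposure, fitted against DMSO. Primary hNPC spheres from gestational week 16-19 cortex grown with EGF/FGF at 37C, pH 7.2-7.6.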
# [5] = IUF_NPC1a_proliferation_area_72hr: Leibniz Research Institute for Environmental Medicine (IUF) 72-hour Neural Progenitor Cell Proliferation Area Assay (NPC1a) (AID 2284208)
# How it was run: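 hNPC spheres (human fetal cortex, GW 16-19), one per poly-Hema U-bottom well; EGF+FGF medium; dosed day 0, no re-dosing; 72 h, 37C, 5% CO2; phase-contrast sphere area; DMSO = baseline; minus-GF = positive ctrl.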
# [6] = IUF_NPC1_viability_72hr: Viability Assessment at 72 hours in the Leibniz Research Institute for Environmental Medicine (IUF) Neural Progenitor Cell Proliferation Assay (NPC1) (AID 2284209)
# How it was run: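 Human fetal-cortex neural progenitor spheres (0.25–0.35 mm, one per well) grown in EGF/FGF proliferation medium at 37C, pH 7.2-7.6, exposed 72 h without renewal; viability read as alamar blue resazurin-to-resorufin fluorescence relative to DMSO.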
# [7] = CCTE_Mundy_HCI_Cortical_Synap_Neur_Matur_NeuriteSpotCountPerNeuriteLength: CCTE's Synaptogenesis and Neurite Maturation Assay in rat cortical cells for Neurite Spot Count per Neurite Length, Mundy Lab (AID 2284210)
# How it was run: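 Rat primary cortical cultures, AraC added at DIV 5 to suppress glia; chemical exposure from DIV 7 to DIV 12. Fixed cells stained for MAP2 and synaptophysin plus Hoechst; synaptophysin puncta per neurite length quantified by high-content imaging, relative to DMSO.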
# [8] = CCTE_Mundy_HCI_Cortical_Synap_Neur_Matur_BPCount: CCTE's Synaptogenesis and Neurite Maturation Assay in rat cortical cells for Branch Point Count, Mundy Lab (AID 2284211)
# How it was run: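 Branch point number is quantified by automated imaging of fluorescently labelled neurites and synapses in rat primary cortical neurons exposed from DIV 7 to DIV 12. Activity is analysed relative to DMSO negative control.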
# [9] = UKN2_HCS_IMR90_neural_migration: University of Konstanz (UKN) Leist Lab Neural Crest Cell Migration Assay in human induced IMR90 Pluripotent Stem Cells (UKN2) (AID 2284204); details: actives raise or lower the signal
# How it was run: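 iPSC-derived IMR90 neural crest cells seeded around stoppers on PLO/laminin/fibronectin; migration started in N2-S medium with EGF/FGF, compounds added after 24 h for 24 h. Migration into cell-free area imaged after calcein-AM/Hoechst staining; bidirectional fit versus DMSO.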
structure (smiles),measurement,setting,value
O=C(N[C@H](c1ccccc1)[C@@H]1CN2CCC1CC2)c1c(Cl)ccc(C(F)(F)F)c1Cl,outcome,[1],inactive
CC(C)(C)C(O)(CCc1ccc(Cl)cc1)Cn1cncn1 (stereo not given),outcome,[1],inactive
same,AC50,[2],2.24 µM (active)
same,AC50,[3],15 µM (active)
same,outcome,[4],inactive
same,outcome,[5],inactive
same,AC50,[6],0.439 µM (active)
same,outcome,[7],inactive
same,AC50,[8],11.2 µM (active)
CCCCOC(=O)c1ccccc1C(=O)OCc1ccccc1,outcome,[1],inactive
same,outcome,[2],inactive
same,outcome,[3],inactive
same,outcome,[9],inactive
same,AC50,[4],82 µM (active)
same,outcome,[5],inactive
same,outcome,[6],inactive
same,outcome,[7],inactive
same,AC50,[8],10 µM (active)
ClC1=C(Cl)[C@]2(Cl)[C@H]3[C@H]([C@@H]4C=C[C@H]3C4)[C@@]1(Cl)C2(Cl)Cl,outcome,[1],inactive
same,AC50,[2],0.909 µM (active)
same,AC50,[3],1.99 µM (active)
ClC1=C(Cl)C2(Cl)C3C(Cl)C=CC3C1(Cl)C2(Cl)Cl (stereo not given),outcome,[1],inactive
same,AC50,[2],1.52 µM (active)
same,AC50,[3],1.97 µM (active)
same,outcome,[7],inactive
same,AC50,[8],13.3 µM (active)
N#CC(Br)Br,outcome,[1],inactive
O=P(OCCCl)(OCCCl)OCCCl,outcome,[1],inactive
same,outcome,[2],inactive
same,outcome,[3],inactive
same,outcome,[4],inactive
same,outcome,[5],inactive
same,outcome,[6],inactive
C1=Cc2cccc3cccc1c23,outcome,[2],inactive
same,outcome,[3],inactive
CC(C)COC(=O)c1ccccc1C(=O)OCC(C)C,outcome,[1],inactive
same,AC50,[2],22.2 µM (active)
same,AC50,[3],13.9 µM (active)
same,outcome,[9],inactive
same,outcome,[4],inactive
same,outcome,[5],inactive
same,outcome,[6],inactive
same,AC50,[7],87.9 µM (active)
same,AC50,[8],76.7 µM (active)
CC(C)(O)c1cnn2c(-c3ccc(F)c(-c4c(F)cccc4C#N)c3)cnc2n1,outcome,[1],inactive
same,AC50,[2],0.191 µM (active)
same,outcome,[3],inactive
CNC(=O)Oc1cccc2c1OC(C)(C)C2,outcome,[2],inactive
same,outcome,[3],inactive
same,outcome,[9],inactive
same,outcome,[4],inactive
same,outcome,[5],inactive
same,outcome,[6],inactive
same,outcome,[7],inactive
same,outcome,[8],inactive

# From PubChem BioAssay (EPA / NIEHS)
